Only some compounds are listed: those with a hit (about 1.6% of all), similar ones and a draw of the others.
KCNQ2 pot – KCNQ2 (rat) channel potentiation; O88943; CHO-K1 KCNQ2, FluxOR thallium flux fluorescence; hits give high values; B-score at 10 µM; 310,000 compounds, 0.54% hits;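 active = fluorescence ratio B-score at least 3 SD of library B-scores, with initial fluorescence B-score within 3 of them, cut at about 5.3 in these data; same plate scores as AID 2156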;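 also: B-score of peak minus minimum over baseline fluorescence ratio after K+ and Tl+ stimulus; positive B-score means potentiation of KCNQ2 with more thallium influx and brighter signal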
Target sequence (O88943 whole entry, looked up): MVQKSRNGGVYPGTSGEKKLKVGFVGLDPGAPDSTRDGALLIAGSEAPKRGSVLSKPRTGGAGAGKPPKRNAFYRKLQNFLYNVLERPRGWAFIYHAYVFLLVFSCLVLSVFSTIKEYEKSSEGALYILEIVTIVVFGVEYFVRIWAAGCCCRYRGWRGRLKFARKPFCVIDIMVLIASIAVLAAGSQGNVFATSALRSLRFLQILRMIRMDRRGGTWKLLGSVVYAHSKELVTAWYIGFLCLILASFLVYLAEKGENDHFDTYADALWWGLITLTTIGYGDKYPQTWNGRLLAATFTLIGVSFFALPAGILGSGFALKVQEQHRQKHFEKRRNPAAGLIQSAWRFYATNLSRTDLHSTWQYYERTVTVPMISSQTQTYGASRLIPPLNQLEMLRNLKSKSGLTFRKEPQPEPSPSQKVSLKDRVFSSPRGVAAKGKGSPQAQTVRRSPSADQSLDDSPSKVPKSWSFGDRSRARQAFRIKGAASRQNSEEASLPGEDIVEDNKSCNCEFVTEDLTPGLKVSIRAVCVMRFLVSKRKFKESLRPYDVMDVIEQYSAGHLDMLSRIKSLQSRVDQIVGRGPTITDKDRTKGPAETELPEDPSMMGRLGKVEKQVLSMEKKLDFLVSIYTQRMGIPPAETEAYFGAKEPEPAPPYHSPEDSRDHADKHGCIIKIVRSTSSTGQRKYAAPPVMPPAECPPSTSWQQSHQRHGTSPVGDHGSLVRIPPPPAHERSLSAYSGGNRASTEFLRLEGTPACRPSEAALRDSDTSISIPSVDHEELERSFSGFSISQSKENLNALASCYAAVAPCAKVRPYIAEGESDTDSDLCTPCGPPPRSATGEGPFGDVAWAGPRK
KCNQ2 block – KCNQ2 (rat) channel inhibition; O88943; CHO-K1 KCNQ2, FluxOR thallium flux, 20 min; hits give low values; B-score at 10 µM; 310,000 compounds, 1.1% hits; AID 2156;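 active = fluorescence ratio B-score at most minus 3 library SDs, with starting brightness B-score within 2 library SDs, cut at about -5.5 in these data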
Of the large screens only hits and unclear results are named; the others gave an inactive call.

O=C(c1cc(-c2ccc(Br)cc2)nc2ccccc12)N1CCC1	KCNQ2 block -6.4
Cc1nc(N)sc1-c1csc(Nc2ccc(Cl)cn2)n1	none
Cc1cccc(NC(=S)NC(C)(C)CC(C)(C)C)c1	none (no result: KCNQ2 pot)
COC(=O)c1ccc(C(=O)OC)c(NC(=O)COC(=O)C2CCCCC2)c1	none
O=C1N(c2ccccc2)c2ccccc2C1(Cc1ccncc1)Cc1ccncc1	KCNQ2 block -5.58
CCN(Cc1ccccc1)C(c1ccc(C)cc1)c1nnnn1C(C)(C)C (configuration not stated)	KCNQ2 block -10.5
COCc1c(C(=O)N2CCN(c3ccc(C(F)(F)F)cn3)CC2)oc2ccccc12	none (no result: KCNQ2 pot)
CCOC(=O)CC1(NC(=O)c2cc(COc3cccc(OC)c3)on2)CCCCC1	KCNQ2 block -7
O=C(COc1ccc(Cc2ccccc2)cc1)c1ccc(F)cc1	KCNQ2 pot 6.69
O=C(Nc1cc(F)c(Br)cc1F)c1ccc(Cl)cc1	none
CC(C)Cc1csc(NC(=O)C(C)C)c1C(=O)O	none
COc1ccc(N)cc1-n1cnnn1	none (no result: KCNQ2 pot)
COC(=O)c1sc(NC(=O)C2c3ccccc3Oc3ccccc32)c(C(=O)OC)c1C	none (no result: KCNQ2 pot)
O=C(Nc1cccc(C(F)(F)F)c1)c1cccnc1N1CCN(c2ccccc2)CC1	KCNQ2 block -7
CCN(CC)CCCCNc1ncc2cc(-c3cc(OC)cc(OC)c3)c(NC(=O)NC(C)(C)C)nc2n1	none
COc1cc(CNC2CCCC2)cc(Br)c1OCC(=O)Nc1ccccc1C	none (no result: KCNQ2 pot)
O=C(c1ccc(COc2ccc3c(c2)CCC3)o1)N1CCN(c2ccccc2)CC1	KCNQ2 block -7.99
Cc1ccc(C(c2nnnn2CCc2ccccc2)N2CCSCC2)cc1 (configuration not stated)	none
COc1ccc(-c2noc(CSc3nnc(Cc4ccccc4)n3-c3ccc(Cl)cc3)n2)cc1	none (no result: KCNQ2 pot)
S=C(c1ccc2c(c1)OCO2)N1CCOCC1	none (no result: KCNQ2 pot)
CN(C)S(=O)(=O)c1cccc(NC(=O)Cc2ccc(-c3ccccc3)cc2)c1	none
COc1ccccc1CNC(=O)c1n[nH]c2ccccc12	none
c1ccc(-c2cc3c(N4CCN(c5ccccc5)CC4)ncnc3s2)cc1	KCNQ2 block -7.7
CN(C)Cc1c(O)ccc2ccccc12	none (no result: KCNQ2 pot)
Cc1ccc(OCc2ccccc2Br)c([N+](=O)[O-])n1	none (no result: KCNQ2 pot)
CCC(CC)C(=O)c1c[nH]c(C(=O)N2CCN(c3ccccc3F)CC2)c1	none (no result: KCNQ2 pot)
COc1ccccc1NC(=O)c1nn(C)c(C(=O)Nc2ccccc2OC)c1[N+](=O)[O-]	none (no result: KCNQ2 pot)
C/C(=N\N=C(N)N)c1ccc(Cl)cc1Cl	none
CCOCCCNC(C(=O)Nc1ccc(OC)c(Cl)c1)c1ccccc1 (configuration not stated)	none (no result: KCNQ2 pot)
COc1ccc(/C=C(/C(=O)Nc2ccccc2C(=O)N2CCCC2)c2ccccc2)cc1	KCNQ2 block -6.61
Cc1ccccc1NC(=O)c1ccc(Cn2cc([N+](=O)[O-])cn2)o1	none
CCCCC[C@H]1CN(Cc2ccccc2)C(=O)[C@@H]1CC(=O)NCc1ccc(OC)cc1	none (no result: KCNQ2 pot)
COc1ccccc1-c1ccc(SCc2cccc(C)c2)nn1	KCNQ2 block -6.22
CS(=O)(=O)N(CC(=O)Nc1ccccc1Cl)c1ccc(Cl)cc1	none (no result: KCNQ2 pot)
COCCNC(=O)Cc1cn(C)c2ccccc12	none
CSCCC(NC(=O)c1cccc(S(=O)(=O)N2CCOCC2)c1)C(=O)Nc1cccc(C)c1 (configuration not stated)	none
CN(CCOc1ccc(Cl)cc1)C(=O)CN1C(=O)NC2(CCCCC2)C1=O	none
O=C(CSc1nc2ccccc2n1S(=O)(=O)c1ccccc1)N1CCCC1	none
O=[N+]([O-])c1ccc(/C=N/Nc2nc(N3CCCCC3)nc(N3CCCCC3)n2)cc1	none (no result: KCNQ2 pot)
C=CCn1c(SCc2ccc3c(c2)OCO3)nc2scc(-c3ccco3)c2c1=O	KCNQ2 block -6.12
Cc1cc(Cl)ccc1NC(=O)CSc1nnc(Cc2cccs2)n1Cc1ccco1	KCNQ2 block -6.3
COCCn1c(-c2ccco2)csc1=Nc1cccnc1	none (no result: KCNQ2 pot)
COc1ccc(OCCSc2nnc(CC(=O)Nc3cccc(Cl)c3Cl)n2C)cc1	KCNQ2 block -8.14
Cc1cc(Cl)ccc1OCC(=O)NCCCCc1ccccc1	KCNQ2 block -6.3
Cc1nc2ccccn2c1C(=O)CSc1cccc(Cl)c1	none (no result: KCNQ2 pot)
